A selection: hits, their analogues and other compounds. The true share with any hit is near 15%.
SARS PLpro yeast = qHTS of Yeast-based Assay for SARS-CoV PLP; S. cerevisiae expressing SARS-CoV PLpro, growth rescue; Potency, µM (titrated, usually from 32.9 µM), most hits filed as activators; actives 0.19% (n = 330,000); calls by dose curve; note: nearly all actives have a fitted effect of over 55% in size
Pf growth 96h = Primary qHTS for delayed death inhibitors of the malarial parasite plastid, 96 hour incubation | P. falciparum luciferase reporter growth, 96 h | Potency, µM (series often up to 28.7 µM), usual class: inhibitors | actives 6.9% (n = 320,000)
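Plates of compound plus infected erythrocytes (2% hematocrit, 0.05% parasitemia final) incubate 96 hours, 37 C, 5% CO2. Detection reagent added; reduced luminescence from the parasites' luciferase reporter flags inhibition.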
Pf growth 48h = Primary qHTS for delayed death inhibitors of the malarial parasite plastid, 48 hour incubation. P. falciparum luciferase growth in erythrocytes, 48 h. Potency, µM (titrated, usually from 28.7 µM), actives largely listed as inhibitors. actives 5.9% (n = 310,000). AID 504832, 2011
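Growth was read as firefly luciferase luminescence after a 48 h, 37 C, 5% CO2 exposure of compounds to reporter-bearing P. falciparum cultures (0.1% parasitemia, 2% hematocrit final) in Albumax-supplemented RPMI 1640.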
Sm TGR inh = qHTS Assay for the Inhibitors of Schistosoma Mansoni Peroxiredoxins; Schistosoma mansoni thioredoxin glutathione reductase (TGR), Q962Y6; purified TGR, DTNB reduction, TNB absorbance 405 nm; Potency, µM (titrated, usually from 114 µM), actives largely listed as inhibitors; actives 3% (n = 360,000); AID 485364, 2010; note: nearly all actives have a fitted effect of over 60% in size
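First, TGR (20 nM dispensed) and NADPH were mixed with compound. Second, a 15 min room-temperature incubation followed. Third, further NADPH and then DTNB were added to start the reaction. Finally, TNB absorbance was monitored kinetically.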
HCV inh = qHTS Assay for Inhibitors of Hepatitis C Virus (HCV); Huh7.5.1 HCVcc-Cre infection, luciferase reporter, 44 h; Potency, µM (top dose mostly 41.8 µM), hits mostly inhibitors; actives 3.4% (n = 340,000); AID 651820, 2012
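Cells (1,000/well) were plated 4 h before compound, then infected with HCVcc-Cre virus (~0.5 moi). After 44 h further culture, infection was read as luciferase luminescence following a 15 min substrate incubation at room temperature.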
HCMV inh = qHTS Assay for inhibitors of the human cytomegalovirus (HCMV); actives 4.5% (n = 410,000); AID 1259415, 2018; HFF cells, HCMV-luciferase reporter, 72 h; active compounds read low; activity change, negative = inhibition, % at 57.5 µM; in the data active = activity change below about -60%; inconclusive = no clear call, values can overlap the other calls; inactive = above about -39%
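Inhibition of viral replication was scored as loss of reporter luminescence in HFFs infected with HCMV-luciferase (MOI 1 PFU/cell) for 72 h; compounds tested at 2 doses, normalized to buffer and Salinomycin controls.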
Hits are given with their value; 0 = inactive; ? = inconclusive; - = no result given; ! = a repeat was not active; [ ] = another dose, or the depositor's remark. Unless noted, calls come from the whole dose curve; as a rule, active = well fitted curve in the direction sought with a large enough effect; inconclusive = small, poorly fitted or top-dose-only effect, or another doubt; inactive = no such curve, though single readings can be large; an effect the other way counts as inactive or inconclusive.

SMILES	SARS PLpro yeast	Pf growth 96h	Pf growth 48h	Sm TGR inh	HCV inh	HCMV inh
CCOC(=O)c1cnc2ccc(Cl)cc2c1NCCN(C)C	0	4.7µM	?	0	0	0
O=C(CN1C(=O)NC2(CCCCCC2)C1=O)c1ccc(OC(F)F)cc1OC(F)F	0	?	?	0	?	0
CCc1ccc(N(CC(=O)NC(C)C)C(=O)CCC(=O)Nc2nccs2)cc1	0	0	0	0	0	0
CCn1cc(-c2nnnn2-c2ccc(Cl)cc2)c(=O)c2ccccc21	0	0	0	0	0	0
CCOC(=O)C1=NNC(C(=O)c2ccc(Cl)cc2)C1c1ccccc1 (stereo not given)	0	0	0	0	0	0
O=C1c2oc3ccc(Cl)cc3c(=O)c2C(c2cccc(Br)c2)N1CCO (stereo not given)	0	0[5.75 µM]	11.7µM	0	?	0
Cc1cc(NC(=O)CSCC(=O)N2CCN(c3cccc(C(F)(F)F)c3)CC2)no1	0	0	?	0	0	0
O=C(CC(c1ccc(F)cc1)c1ccco1)N1CCOCC1 (stereo not given)	0	0	0	0	0	0
CC(NC(=O)Cc1cccs1)c1ccccc1 (stereo not given)	0	0	0	0	0	0
COC(=O)[C@@]12OC[C@]34[C@H]([C@@H](O)[C@@H]1O)[C@@]1(C)C(=O)C(O[C@@H]5OC(CO)[C@@H](O)[C@@H](O)[C@@H]5O)=C[C@@H](C)[C@@H]1C[C@H]3OC(=O)[C@H](OC(=O)/C=C(\C)C(C)(C)OC(C)=O)[C@@H]24 (stereo not given in full)	0	4.65µM	2.62µM	?	11.2µM	-
NC(COCc1ccccc1)c1csc(NC(=O)Nc2cccc(Cl)c2)n1 (stereo not given)	-	-	-	-	-	0
COc1cc(C(=O)O[C@H]2C/C(C)=C/CC[C@]3(C)O[C@@H]3C(O)C2C(C)C)cc(OC)c1OC (stereo not given in full)	0	4.1µM	?	0	0	0
Cc1cccc(S(=O)(=O)NC(=O)C2(C)CCN2C(=O)Cc2ccc(C(C)(C)C)cc2)c1 (stereo not given)	-	-	-	-	-	0
CCOC(=O)c1cc2c(=O)n3ccccc3nc2n(Cc2ccco2)c1=NC(=O)c1cccc(Br)c1	-	-	-	2.2µM	-	0
COc1ccc([C@]2(C(C)C)ON(c3ccccc3C(F)(F)F)C2=O)cc1	0	2.1µM	1µM	0	?	0
COc1cccc(-c2nn(C)c3sc(C(=O)NCc4ccc(OC)cc4OC)cc23)c1	-	-	-	0	-	0
CN(C)S(=O)(=O)c1cccc(C(=O)Nc2ccc(C(=O)Nc3cccc(S(N)(=O)=O)c3)cc2)c1	0	-	-	-	0	0
CN(C)c1cccc(C(=O)Nc2ccc(N3CCOCC3)cc2)c1	0	-	0	0	0	0
COc1ccc(NS(=O)(=O)c2ccc3c(c2)CCN3C(=O)CCC(=O)O)cc1OC	0	0	0[0.00184 µM]	0	0	?
Cc1ccc(NC(=O)N(CCCN2CCOCC2)Cc2cc3cc4c(cc3[nH]c2=O)OCO4)cc1	0	13µM	0.93µM	0	0	0
CCN(c1ccccc1)S(=O)(=O)c1ccc(NC(=O)c2ccco2)cc1	0	0	10.4µM	0	0	0
COc1ccc(NS(=O)(=O)c2ccc(NC(=S)NC(=O)c3cccc(F)c3)cc2)nn1	0	0	0	45µM	0	0
COc1ccccc1OCCn1c(SCC(=O)O)nc2ccccc21	0	0	0	0	0	0
COc1ccc(C2=Nn3c(nnc3C3CCCCC3)SC2)cc1OC	0	4.65µM	-	0	?	0
CN(C(=O)c1ccc(NC(=O)Cc2cccc(NC(=O)C3CCCN(C(=O)CCc4ccccc4)C3)c2)cc1)C1CCCC1 (stereo not given)	0	?	0.117µM	0	?	0
SMILES	SARS PLpro yeast	Pf growth 96h	Pf growth 48h	Sm TGR inh	HCV inh	HCMV inh
CCN(C(=O)CSc1ccc2ccccc2n1)C1CCCCC1	0	-	-	-	?	0
CCCC(O)(c1ccc(CC)cc1)C(CN1CCOCC1)c1ccccc1 (stereo not given)	0	0	0.93µM	0	0	-69
O=C(CNC(=O)c1ccccc1F)OCc1nc2ccc(Cl)cc2n1CCO	-	?	0	0	0	0
CCCCC1(CO)C(=O)N(c2ccccc2)N(c2ccccc2)C1=O	0	0	0	0	0	0
CCOC(=O)c1c(C)[nH]c(C(=O)OCC(=O)N2c3ccccc3CC2C)c1C (stereo not given)	0	?	?	0	10µM	0
O=c1[nH]nc(-c2ccc(F)cc2)cc1Cc1ccccc1	0	0	0	0	0	0
Cc1ccc(C(=O)NC(C)C2CC3CCC2C3)c(C)c1 (stereo not given)	0	0	0	0	0	0
O=C(c1ccc2ccccc2n1)N(CCO)Cc1ccccc1	0	0	0	0	0	0
COc1ccc(CCn2cnn3c(=O)c4ccccc4nc3c2=O)cc1OC	-	-	-	-	-	0
Oc1ccccc1C=NN=Cc1c(O)ccc2ccccc12	-	-	-	-	0	0
CC(C(=O)N1CCCC1)N(C)CC(=O)Nc1cccc(F)c1 (stereo not given)	0	?	0	8.9µM	0	?
Cc1ccc(-c2nnc3n2N=C(c2ccccc2Br)CS3)cc1	0	0	12µM	0	?	-78
O=C(CCl)N(c1ccc(Cl)cc1)c1c[nH]c2ccccc12	0	-	2.3µM	0.71µM	2.5µM	-105
O=C1CN(C(=O)COc2ccc(Cl)cc2Cl)C(c2ccc(F)cc2)c2cc(F)ccc2N1 (stereo not given)	-	-	-	0	-	0
FC(F)(F)c1cccc(CNC2CCN(Cc3ccccc3)CC2)c1	0	?	2.62µM	0	?	0
COc1cc(-c2nnc(SCCOc3cc(C)cc(C)c3)o2)cc(OC)c1OC	-	-	-	35µM	-	0
O=C(C[n+]1cc(Br)cc(Br)c1)c1ccc(-c2ccccc2)cc1	0	?	-	0	0	0
CCOc1ccc(N2CC(c3nc4ccccc4n3Cc3cccc(Cl)c3)CC2=O)cc1 (stereo not given)	-	-	-	0	-	0
CC(C)(C)NC(=O)C(c1ccnc2ccccc12)n1c(=O)c(-c2ccco2)nc2ccccc21 (stereo not given)	-	-	-	-	-	0
C=CCN=C1N[C@@H](c2cccc(C(F)(F)F)c2)C(C(=O)OC)=C(C)N1CC	0	3.29µM	10.4µM!	0	0	0
COc1ccc(Br)cc1CNC(=O)CN1C(=O)CSc2ccc(S(=O)(=O)N3CCOCC3)cc21	-	-	-	0	-	0
CCCn1cc(C(=O)N(C)C2CCCN(Cc3ccccc3F)C2)c(C)n1 (stereo not given)	0	0	0	0	0	?
Cn1c(N)c(C(=O)COC(=O)C2(c3ccc(Cl)cc3)CCCC2)c(=O)n(C)c1=O	0	-	3.7µM	0	0	0
CCOC(=O)c1nnn(-c2nonc2N)c1-c1ccc(OCC)cc1	0	?	13µM	0	0	0
Cc1nc(COC(=O)c2c(C)nn(-c3ccccc3)c2C)cs1	0	?	0	0	?	0

High-throughput results: PubChem BioAssay, National Center for Advancing Translational Sciences (NCATS)
